Reference: PubChem BioAssay AID1159580 (chemical genetic matrix, 2015)
In all, about 5,500 compounds went through this assay and about 2,000 (36%) were called active. Inconclusive results (about 18%) are left out. No stated cut-off is given here; in the data, active means normalized growth mostly below about 0.91 (no sharp cut-off); inconclusive means no clear call, values can overlap the other calls; inactive means mostly above about 0.92. The list shows a part of the results.

Assay: chemical genetic growth profiling, strain panel (AID 1159580);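 further: tested at 20 µM; growth read once vehicle control cultures reached saturation at 30 °C; 1 = growth at the plate median or of vehicle wells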
Details: growth OD
[1] = S. cerevisiae deletion strains, locus YAL013W, strain DEP1, stronger effect = lower value
[2] = S. cerevisiae deletion strains, locus YBR229C, strain ROT2, stronger effect = lower value
[3] = S. cerevisiae deletion strains, locus YDL101C, strain DUN1, stronger effect = lower value
[4] = S. cerevisiae deletion strains, locus YDR150W, strain NUM1, stronger effect = lower value
[5] = S. cerevisiae deletion strains, locus YEL061C, strain CIN8, stronger effect = lower value
[6] = S. cerevisiae deletion strains, locus YGR078C, strain PAC10, stronger effect = lower value
[7] = S. cerevisiae deletion strains, locus YHR030C, strain SLT2, stronger effect = lower value
[8] = S. cerevisiae deletion strains, locus YHR087W, strain rtc3, stronger effect = lower value
[9] = S. cerevisiae deletion strains, locus YJR043C, strain POL32, stronger effect = lower value
[10] = S. cerevisiae deletion strains, locus YJR075W, strain HOC1, stronger effect = lower value
[11] = S. cerevisiae deletion strains, locus YLR039C, strain RIC1, stronger effect = lower value
[12] = S. cerevisiae deletion strains, locus YLR058C, strain SHM2 (second series), stronger effect = lower value
[13] = S. cerevisiae deletion strains, locus YLR085C, strain ARP6, stronger effect = lower value
[14] = S. cerevisiae deletion strains, locus YLR262C, strain YPT6, stronger effect = lower value
[15] = S. cerevisiae deletion strains, locus YML094W, strain GIM5, stronger effect = lower value
[16] = S. cerevisiae deletion strains, locus YMR219W, strain ESC1, stronger effect = lower value
[17] = S. cerevisiae deletion strains, locus YMR263W, strain SAP30, stronger effect = lower value
[18] = S. cerevisiae deletion strains, locus YMR307W, strain GAS1, stronger effect = lower value
[19] = S. cerevisiae deletion strains, locus YNL128W, strain TEP1, stronger effect = lower value
[20] = S. cerevisiae deletion strains, locus YNL153C, strain GIM3, stronger effect = lower value
[21] = S. cerevisiae deletion strains, locus YNL298W, strain CLA4 (second series), stronger effect = lower value
[22] = S. cerevisiae deletion strains, locus YNL322C, strain KRE1, stronger effect = lower value
[23] = S. cerevisiae deletion strains, locus YNR030W, strain Alg12, stronger effect = lower value
[24] = S. cerevisiae deletion strains, locus YPL055C, strain LGE1, stronger effect = lower value
[25] = S. cerevisiae deletion strains, locus YPL241C, strain CIN2, stronger effect = lower value
[26] = S. cerevisiae deletion strains, locus YPR135W, strain CTF4, stronger effect = lower value
[27] = S. cerevisiae deletion strains, locus YKL190W, strain CNB1, stronger effect = lower value
[28] = S. cerevisiae deletion strains, locus YOL006C, strain TOP1, stronger effect = lower value
[29] = S. cerevisiae strains, strain wild type, stronger effect = lower value

Measured: normalized growth

COc1cc(/C=C2/SC(=S)NC2=O)cc(OC)c1OC
inactive: [4] 0.897 | [5] 0.977 | [7] 0.87 | [8] 0.911 | [9] 0.948 | [13] 0.845 | [15] 0.969 | [18] 0.887 | [19] 0.977 | [21] 0.912 | [23] 0.922 | [24] 0.881 | [25] 0.885 | [26] 0.809
active: [1] 0.915 | [2] 0.894 | [3] 0.865 | [6] 0.877 | [10] 0.822 | [11] 0.725 | [12] 0.919 | [14] 0.73 | [16] 0.926 | [17] 0.901 | [20] 0.92 | [22] 0.926

COc1cc(/C=C2/N=C(c3ccccc3I)OC2=O)cc(OC)c1OC
inactive: [1] 1 | [2] 1.01 | S. cerevisiae deletion strains, locus YCL061C, strain MRC1, stronger effect = lower value 1.01 | [3] 1.03 | [4] 0.888 | [5] 0.984 | [6] 1 | S. cerevisiae deletion strains, locus YGR229C, strain SMI1, stronger effect = lower value 0.981 | [7] 0.956 | [8] 1.01 | [9] 1 | [10] 1.01 | [27] 0.995 | [11] 0.964 | [12] 0.996 | [13] 1.01 | [14] 0.947 | [15] 1.02 | [16] 1 | [17] 1 | [18] 0.961 | [20] 1.01 | [21] 1.01 | [22] 0.994 | [23] 0.982 | [28] 0.998 | [24] 1.12 | [25] 0.967 | [26] 0.903 | [29] 0.989

COc1cc(/C=C/C=O)cc(OC)c1OC
inactive: [1] 1.03 | S. cerevisiae deletion strains, locus YBR021W, strain FUR4, stronger effect = lower value 1.01 | [2] 1.01 | S. cerevisiae deletion strains, locus YCL029C, strain bik1, stronger effect = lower value 1.03 | S. cerevisiae deletion strains, locus YDL035C, strain GPR1, stronger effect = lower value 1.04 | S. cerevisiae deletion strains, locus YDL074C, strain BRE1, stronger effect = lower value 1.07 | [3] 1.02 | S. cerevisiae deletion strains, locus YDL185W, strain tfp1, stronger effect = lower value 1 | S. cerevisiae deletion strains, locus YDL192W, strain arf1, stronger effect = lower value 1.02 | S. cerevisiae deletion strains, locus YDR101C, strain arx1, stronger effect = lower value 1.02 | S. cerevisiae deletion strains, locus YDR162C, strain NBP2, stronger effect = lower value 1.07 | S. cerevisiae deletion strains, locus YDR318W, strain mcm21, stronger effect = lower value 1.03 | S. cerevisiae deletion strains, locus YDR388W, stronger effect = lower value 1.01 | S. cerevisiae deletion strains, locus YDR502C, strain sam2, stronger effect = lower value 1.02 | S. cerevisiae deletion strains, locus YER110C, stronger effect = lower value 1 | S. cerevisiae deletion strains, locus YER155C, strain BEM2, stronger effect = lower value 1.02 | S. cerevisiae deletion strains, locus YER167W, strain BCK2, stronger effect = lower value 1.02 | S. cerevisiae deletion strains, locus YGL078C, strain dbp3, stronger effect = lower value 1.01 | S. cerevisiae deletion strains, locus YGL086W, strain mad1, stronger effect = lower value 1.02 | S. cerevisiae deletion strains, locus YGL248W, strain PDE1, stronger effect = lower value 1.04 | [6] 1.04 | S. cerevisiae deletion strains, locus YGR135W, strain pre9, stronger effect = lower value 0.998 | S. cerevisiae deletion strains, locus YGR252W, strain gcn5, stronger effect = lower value 1.03 | S. cerevisiae deletion strains, locus YHR079C, strain IRE1 (second series), stronger effect = lower value 1 | S. cerevisiae deletion strains, locus YHR094C, strain hxt1, stronger effect = lower value 0.995 | S. cerevisiae deletion strains, locus YHR129C, strain ARP1, stronger effect = lower value 1.02 | S. cerevisiae deletion strains, locus YHR200W, strain rpn10, stronger effect = lower value 1.01 | S. cerevisiae deletion strains, locus YIL066C, strain RNR3, stronger effect = lower value 1.02 | S. cerevisiae deletion strains, locus YIL073C, strain SPO22, stronger effect = lower value 1.06 | S. cerevisiae deletion strains, locus YIL125W, strain kgd1, stronger effect = lower value 1 | S. cerevisiae deletion strains, locus YIR030C, strain dcg1, stronger effect = lower value 1.01 | S. cerevisiae deletion strains, locus YJL095W, strain BCK1, stronger effect = lower value 1.06 | S. cerevisiae deletion strains, locus YJL134W, strain LCB3, stronger effect = lower value 1.01 | S. cerevisiae deletion strains, locus YJL168C, strain set2, stronger effect = lower value 0.997 | S. cerevisiae deletion strains, locus YJL187C, strain SWE1 (second series), stronger effect = lower value 1.04 | [9] 1.06 | S. cerevisiae deletion strains, locus YKL009W, strain mrt4, stronger effect = lower value 1.01 | S. cerevisiae deletion strains, locus YKL068W, stronger effect = lower value 0.994 | S. cerevisiae deletion strains, locus YKL085W, strain MDH1 (second series), stronger effect = lower value 1.01 | S. cerevisiae deletion strains, locus YKL085W, strain MDH1, stronger effect = lower value 1.01 | [27] 1.01 | S. cerevisiae deletion strains, locus YKR001C, strain vps1, stronger effect = lower value 1.07 | [11] 1.14 | S. cerevisiae deletion strains, locus YLR058C, strain SHM2, stronger effect = lower value 1.03 | S. cerevisiae deletion strains, locus YLR102C, strain apc9, stronger effect = lower value 0.999 | [14] 1.13 | S. cerevisiae deletion strains, locus YLR268W, strain sec22, stronger effect = lower value 1.03 | S. cerevisiae deletion strains, locus YLR342W, strain FKS1 (second series), stronger effect = lower value 1.09 | S. cerevisiae deletion strains, locus YLR371W, strain rom2, stronger effect = lower value 0.991 | S. cerevisiae deletion strains, locus YLR418C, strain cdc73, stronger effect = lower value 1.02 | S. cerevisiae deletion strains, locus YML016C, strain PPZ1, stronger effect = lower value 1.02 | S. cerevisiae deletion strains, locus YML032C, strain rad52, stronger effect = lower value 1.03 | S. cerevisiae deletion strains, locus YML124C, strain tub3, stronger effect = lower value 0.996 | S. cerevisiae deletion strains, locus YMR078C, strain ctf18, stronger effect = lower value 0.994 | S. cerevisiae deletion strains, locus YMR223W, strain ubp8, stronger effect = lower value 1.01 | [17] 1.03 | [18] 1.06 | S. cerevisiae deletion strains, locus YNL067W, strain RPL9B, stronger effect = lower value 1.03 | [19] 1.03 | S. cerevisiae deletion strains, locus YNL233W, strain BNI4, stronger effect = lower value 1.04 | S. cerevisiae deletion strains, locus YNL250W, strain rad50, stronger effect = lower value 1 | S. cerevisiae deletion strains, locus YNL271C, strain bni1, stronger effect = lower value 1 | S. cerevisiae deletion strains, locus YNL298W, strain CLA4, stronger effect = lower value 0.995 | S. cerevisiae deletion strains, locus YNL307C, strain MCK1, stronger effect = lower value 1 | S. cerevisiae deletion strains, locus YNR052C, strain pop2, stronger effect = lower value 1 | [28] 1.22 | S. cerevisiae deletion strains, locus YOL012C, strain htz1 0.967 | S. cerevisiae deletion strains, locus YOL147C, strain pex11, stronger effect = lower value 1.01 | S. cerevisiae deletion strains, locus YOR061W, strain CKA2, stronger effect = lower value 1.04 | S. cerevisiae deletion strains, locus YOR069W, strain VPS5, stronger effect = lower value 1.01 | S. cerevisiae deletion strains, locus YOR136W, strain idh2, stronger effect = lower value 1.01 | S. cerevisiae deletion strains, locus YOR144C, strain elg1, stronger effect = lower value 0.998 | S. cerevisiae deletion strains, locus YOR184W, strain ser1, stronger effect = lower value 1.07 | S. cerevisiae deletion strains, locus YOR316C, strain cot1, stronger effect = lower value 0.988 | [24] 1.08 | [25] 1.01 | S. cerevisiae deletion strains, locus YPR119W, strain clb2, stronger effect = lower value 0.995 | S. cerevisiae deletion strains, locus YPR141C, strain kar3, stronger effect = lower value 1 | S. cerevisiae deletion strains, locus YPR163C, strain tif3, stronger effect = lower value 1.02 | S. cerevisiae deletion strains, locus YPR167C, strain met16, stronger effect = lower value 1.01 | S. cerevisiae deletion strains, strain wtn01, stronger effect = lower value 1.03 | [29] 1.05
